What was measured:
Assay in all cases: SPOT peptide array binding signal intensity (averaged, normalized) (arbitrary units (background-subtracted, floor 0; scale differs between SH3 domains)); higher = stronger binding of the SH3 domain to the peptide
[1] = molecular target: CaNbp2
Procedure, shortened: (§1)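 Spot intensities were captured after detection with anti-GST antibody, an HRP-linked anti-mouse secondary and luminol, and quantified with Genespotter. The probes were GST-fused SH3 domains from four yeast species, produced in E. coli BL21(DE3), purified on glutathione Sepharose and incubated at 10 μg/ml overnight at 4°C on cellulose-bound synthetic 15-mer peptides with cysteines replaced by serines. Binding signal is the normalized, background-subtracted spot intensity averaged over replicates, and its arbitrary units differ between domains.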

[2] = molecular target: CaRvs167
Procedure, shortened: as §1

[3] = molecular target: CaRvs167-3
Procedure, shortened: as §1

[4] = molecular target: CaSho1
Procedure, shortened: as §1

[5] = molecular target: CaSla1-D1-D2
Procedure, shortened: as §1

[6] = molecular target: CaSla1-D3
Procedure, shortened: as §1

[7] = molecular target: ScAbp1
Procedure, shortened: as §1

[8] = molecular target: ScBbc1
Procedure, shortened: as §1

[9] = molecular target: ScBem1-D1
Procedure, shortened: as §1

[10] = molecular target: ScBzz1-D1
Procedure, shortened: as §1

[11] = molecular target: ScBzz1-D2
Procedure, shortened: as §1

[12] = molecular target: ScCyk3
Procedure, shortened: as §1

[13] = molecular target: ScFus1
Procedure, shortened: as §1

[14] = molecular target: ScHof1
Procedure, shortened: as §1

[15] = molecular target: ScHse1
Procedure, shortened: as §1

[16] = molecular target: ScLsb1
Procedure, shortened: as §1

[17] = molecular target: ScLsb2
Procedure, shortened: as §1

[18] = molecular target: ScLsb3
Procedure, shortened: as §1

[19] = molecular target: ScLsb4
Procedure, shortened: as §1

[20] = molecular target: ScMyo3
Procedure, shortened: as §1

[21] = molecular target: ScMyo5
Procedure, shortened: as §1

[22] = molecular target: ScNbp2
Procedure, shortened: as §1

[23] = molecular target: ScPex13
Procedure, shortened: as §1

[24] = molecular target: ScRvs167
Procedure, shortened: as §1

[25] = molecular target: ScSho1
Procedure, shortened: as §1

[26] = molecular target: ScSla1-D1-D2
Procedure, shortened: as §1

[27] = molecular target: ScSla1-D3
Procedure, shortened: as §1

[28] = molecular target: SpAbp1-D1
Procedure, shortened: as §1

[29] = molecular target: SpBbc1
Procedure, shortened: as §1

[30] = molecular target: SpBzz1-D1
Procedure, shortened: as §1

[31] = molecular target: SpBzz1-D2
Procedure, shortened: as §1

[32] = molecular target: SpCyk3
Procedure, shortened: as §1

[33] = molecular target: SpHof1
Procedure, shortened: as §1

[34] = molecular target: SpHof1-2
Procedure, shortened: as §1

[35] = molecular target: SpHof1-3
Procedure, shortened: as §1

[36] = molecular target: SpHse1
Procedure, shortened: as §1

[37] = molecular target: SpLsb1
Procedure, shortened: as §1

[38] = molecular target: SpLsb4
Procedure, shortened: as §1

[39] = molecular target: SpMyo1
Procedure, shortened: as §1

[40] = molecular target: SpNbp2
Procedure, shortened: as §1

[41] = molecular target: SpPex13
Procedure, shortened: as §1

[42] = molecular target: SpRvs167
Procedure, shortened: as §1

[43] = molecular target: SpSla1-D1-D2
Procedure, shortened: as §1

[44] = molecular target: SpSla1-D3
Procedure, shortened: as §1

[45] = molecular target: AgAbp1
Procedure, shortened: as §1

[46] = molecular target: AgBbc1
Procedure, shortened: as §1

[47] = molecular target: AgBem1-D1
Procedure, shortened: as §1

[48] = molecular target: AgBzz1-D1
Procedure, shortened: as §1

[49] = molecular target: AgBzz1-D2
Procedure, shortened: as §1

[50] = molecular target: AgCyk3
Procedure, shortened: as §1

[51] = molecular target: AgFus1
Procedure, shortened: as §1

[52] = molecular target: AgHof1
Procedure, shortened: as §1

[53] = molecular target: AgHse1
Procedure, shortened: as §1

[54] = molecular target: AgLsb1
Procedure, shortened: as §1

[55] = molecular target: AgLsb4
Procedure, shortened: as §1

[56] = molecular target: AgMyo5
Procedure, shortened: as §1

[57] = molecular target: AgNbp2
Procedure, shortened: as §1

[58] = molecular target: AgRvs167
Procedure, shortened: as §1

[59] = molecular target: AgSho1
Procedure, shortened: as §1

[60] = molecular target: AgSla1-D1-D2
Procedure, shortened: as §1

[61] = molecular target: AgSla1-D3
Procedure, shortened: as §1

[62] = molecular target: CaAbp1-D1
Procedure, shortened: as §1

[63] = molecular target: CaAbp1-D2
Procedure, shortened: as §1

[64] = molecular target: CaBbc1
Procedure, shortened: as §1

[65] = molecular target: CaBem1-D1
Procedure, shortened: as §1

[66] = molecular target: CaBzz1-D1
Procedure, shortened: as §1

[67] = molecular target: CaBzz1-D2
Procedure, shortened: as §1

[68] = molecular target: CaCyk3
Procedure, shortened: as §1

[69] = molecular target: CaFus1
Procedure, shortened: as §1

[70] = molecular target: CaHof1
Procedure, shortened: as §1

[71] = molecular target: CaHse1
Procedure, shortened: as §1

[72] = molecular target: CaLsb1
Procedure, shortened: as §1

[73] = molecular target: CaLsb4
Procedure, shortened: as §1

[74] = molecular target: CaMyo5
Procedure, shortened: as §1

PAPPPPPRASRPTPN was tested, and the “SPOT peptide array binding signal intensity” value [1] was 39.5, the “SPOT peptide array binding signal intensity” value [2] was 223 and the “SPOT peptide array binding signal intensity” value [3] was 6.25. For the same binder, the “SPOT peptide array binding signal intensity” value [4] was 3.5, the “SPOT peptide array binding signal intensity” value [5] was 242 and the “SPOT peptide array binding signal intensity” value [6] was 3.75. The “SPOT peptide array binding signal intensity” value [7] was 3, the “SPOT peptide array binding signal intensity” value [8] was 72.5 and the “SPOT peptide array binding signal intensity” value [9] was 2. For the same binder, the “SPOT peptide array binding signal intensity” value [10] was 36, the “SPOT peptide array binding signal intensity” value [11] was 24 and the “SPOT peptide array binding signal intensity” value [12] was 2. The “SPOT peptide array binding signal intensity” value [13] was 10, the “SPOT peptide array binding signal intensity” value [14] was 56.2 and the “SPOT peptide array binding signal intensity” value [15] was 6. The “SPOT peptide array binding signal intensity” value [16] was 49.2, the “SPOT peptide array binding signal intensity” value [17] was 3.5 and the “SPOT peptide array binding signal intensity” value [18] was 1110. The “SPOT peptide array binding signal intensity” value [19] was 394, the “SPOT peptide array binding signal intensity” value [20] was 40.5 and the “SPOT peptide array binding signal intensity” value [21] was 22. The “SPOT peptide array binding signal intensity” value [22] was 10.5, the “SPOT peptide array binding signal intensity” value [23] was 304 and the “SPOT peptide array binding signal intensity” value [24] was 966. For the same binder, the “SPOT peptide array binding signal intensity” value [25] was 45, the “SPOT peptide array binding signal intensity” value [26] was 565 and the “SPOT peptide array binding signal intensity” value [27] was 1.5. For the same binder, the “SPOT peptide array binding signal intensity” value [28] was 14.5, the “SPOT peptide array binding signal intensity” value [29] was 1 and the “SPOT peptide array binding signal intensity” value [30] was 208. The “SPOT peptide array binding signal intensity” value [31] was 6.5, the “SPOT peptide array binding signal intensity” value [32] was 3 and the “SPOT peptide array binding signal intensity” value [33] was 5.5. For the same binder, the “SPOT peptide array binding signal intensity” value [34] was 5.5, the “SPOT peptide array binding signal intensity” value [35] was 57.5 and the “SPOT peptide array binding signal intensity” value [36] was 7.5. The “SPOT peptide array binding signal intensity” value [37] was 69.5, the “SPOT peptide array binding signal intensity” value [38] was 1170 and the “SPOT peptide array binding signal intensity” value [39] was 99.5. The “SPOT peptide array binding signal intensity” value [40] was 29.5, the “SPOT peptide array binding signal intensity” value [41] was 2.5 and the “SPOT peptide array binding signal intensity” value [42] was 915. For the same binder, the “SPOT peptide array binding signal intensity” value [43] was 13 and the “SPOT peptide array binding signal intensity” value [44] was no more than 0.

In the case of SSSSTPPTLPPRRIE, the “SPOT peptide array binding signal intensity” value [45] is reported as 7.5, the “SPOT peptide array binding signal intensity” value [46] is reported as 673 and the “SPOT peptide array binding signal intensity” value [47] is reported as 42. For the same binder, the “SPOT peptide array binding signal intensity” value [48] was 49, the “SPOT peptide array binding signal intensity” value [49] was no more than 0 and the “SPOT peptide array binding signal intensity” value [50] was 2. For the same binder, the “SPOT peptide array binding signal intensity” value [51] was no more than 0, the “SPOT peptide array binding signal intensity” value [52] was 55 and the “SPOT peptide array binding signal intensity” value [53] was 42.5. For the same binder, the “SPOT peptide array binding signal intensity” value [54] was 1840, the “SPOT peptide array binding signal intensity” value [55] was 9180 and the “SPOT peptide array binding signal intensity” value [56] was 93.5. The “SPOT peptide array binding signal intensity” value [57] was 10, the “SPOT peptide array binding signal intensity” value [58] was 2660 and the “SPOT peptide array binding signal intensity” value [59] was 1. The “SPOT peptide array binding signal intensity” value [60] was no more than 0, the “SPOT peptide array binding signal intensity” value [61] was no more than 0 and the “SPOT peptide array binding signal intensity” value [62] was 24. The “SPOT peptide array binding signal intensity” value [63] was 34.5, the “SPOT peptide array binding signal intensity” value [64] was 1390 and the “SPOT peptide array binding signal intensity” value [65] was 4. For the same binder, the “SPOT peptide array binding signal intensity” value [66] was 16, the “SPOT peptide array binding signal intensity” value [67] was no more than 0 and the “SPOT peptide array binding signal intensity” value [68] was 2. The “SPOT peptide array binding signal intensity” value [69] was 77, the “SPOT peptide array binding signal intensity” value [70] was 8.75 and the “SPOT peptide array binding signal intensity” value [71] was 731. For the same binder, the “SPOT peptide array binding signal intensity” value [72] was 57.5, the “SPOT peptide array binding signal intensity” value [73] was 7260 and the “SPOT peptide array binding signal intensity” value [74] was no more than 0. For the same binder, the “SPOT peptide array binding signal intensity” value [1] was 76.5, the “SPOT peptide array binding signal intensity” value [2] was 2810 and the “SPOT peptide array binding signal intensity” value [3] was 0.25. The “SPOT peptide array binding signal intensity” value [4] was no more than 0, the “SPOT peptide array binding signal intensity” value [5] was 138 and the “SPOT peptide array binding signal intensity” value [6] was no more than 0. The “SPOT peptide array binding signal intensity” value [7] was no more than 0, the “SPOT peptide array binding signal intensity” value [8] was 61.5 and the “SPOT peptide array binding signal intensity” value [9] was 8. The “SPOT peptide array binding signal intensity” value [10] was 3, the “SPOT peptide array binding signal intensity” value [11] was 2 and the “SPOT peptide array binding signal intensity” value [12] was 2. The “SPOT peptide array binding signal intensity” value [13] was no more than 0, the “SPOT peptide array binding signal intensity” value [14] was 122 and the “SPOT peptide array binding signal intensity” value [15] was no more than 0. For the same binder, the “SPOT peptide array binding signal intensity” value [16] was 2090, the “SPOT peptide array binding signal intensity” value [17] was 1570 and the “SPOT peptide array binding signal intensity” value [18] was 11000. For the same binder, the “SPOT peptide array binding signal intensity” value [19] was 4800, the “SPOT peptide array binding signal intensity” value [20] was 111 and the “SPOT peptide array binding signal intensity” value [21] was 17.5. For the same binder, the “SPOT peptide array binding signal intensity” value [22] was no more than 0, the “SPOT peptide array binding signal intensity” value [23] was 2100 and the “SPOT peptide array binding signal intensity” value [24] was 3870. The “SPOT peptide array binding signal intensity” value [25] was 56.5, the “SPOT peptide array binding signal intensity” value [26] was 6 and the “SPOT peptide array binding signal intensity” value [27] was 1.75. For the same binder, the “SPOT peptide array binding signal intensity” value [28] was no more than 0, the “SPOT peptide array binding signal intensity” value [29] was 0.5 and the “SPOT peptide array binding signal intensity” value [30] was 219.
